Screening data as filed in PubChem BioAssay.
Most compounds without a hit are left out; they make up all but 6.6% or so of the library.
BoNT F protease = BoNT F light chain protease inhibition. Multiplex microsphere protease cleavage assay, flow cytometry. inhibition, % at 10 µM. AID 588497. 0.22% of 360,000 active; in the data active = inhibition above about 35%, passing the limit was not always enough; inconclusive = no clear call, values can overlap the other calls
Bead autofluor = flagged as autofluorescent in microsphere protease counterscreen; compound autofluorescence counterscreen, microsphere flow cytometry; stronger effect = higher value; fluorescence intensity (no concentration beside the values); 3.1% of 360,000 active; AID 624483; in the data active = fluorescence intensity above about 16000; inconclusive = no clear call, values can overlap the other calls
GDH-TPI counter = inhibits GDH-TPI coupling enzymes, artifact for Mtb FBA screen; inhibition, % at 4.8 µM; GDH-TPI coupled enzyme counterscreen, NADH absorbance; 1.2% of 360,000 active; in the data active = inhibition above about 30%
Mtb FBA inh = Mtb fructose-bisphosphate aldolase inhibition. purified M. tuberculosis FBA, fluorescence read-out. AID 588726. inhibition, % at 1 µM. 2.3% of 360,000 active; in the data active = inhibition above about 27%
BoNT-A LC inh2 = inhibitors of Botulinum neurotoxin A light chain protease; multiplex microsphere protease substrate cleavage, flow cytometry; AID 588499; 0.17% of 360,000 active; inhibition, % at 10 µM; in the data active = inhibition above about 30%; inconclusive = no clear call, values can overlap the other calls
Anthrax LF inh2 = inhibitors of Bacillus anthracis lethal factor protease; P15917; multiplex microsphere protease cleavage assay, LF; inhibition, % at 10 µM; 0.12% of 360,000 active; in the data active = inhibition above about 30%; inconclusive = no clear call, values can overlap the other calls
BoNTA LC inh 1 = inhibitors of Botulinum neurotoxin A light chain protease. AID 602139. multiplex microsphere protease assay, flow cytometry. shares compounds with BoNT F protease. inhibition, % at 10 µM. 3% of 720 active; in the data active = inhibition above about 32%
BoNTF LC inh 1 = blocks botulinum neurotoxin F light chain protease | 720 tested, under 10 active | inhibition, % at 10 µM | AID 602140 | shares compounds with BoNT F protease | multiplex microsphere protease cleavage assay, flow cytometry
LF protease CP1 = blocks anthrax lethal factor protease; inhibition, % at 10 µM; shares compounds with BoNT F protease; multiplex microsphere protease cleavage assay, LF; 720 tested, under 10 active
Large screens that a line does not name were inactive (follow-up assays come after a bar, where shown). Unless noted, no rule for the calls is given here.

CCCOC1CCCN(Cc2nc(-c3cnccn3)no2)C1 (configuration not stated)	BoNT F protease 35 | BoNTA LC inh 1 inactive | BoNTF LC inh 1 inactive | LF protease CP1 inactive
CCOC(=O)N1CCN(C(=O)c2ccccc2NC(=O)c2ccccc2Cl)CC1	none
CCCc1oc(C(=O)O)cc1CN1CCOCC1	BoNT F protease 42 | BoNTA LC inh 1 inactive | BoNTF LC inh 1 inactive | LF protease CP1 inactive
NC(=O)c1ccc(Br)c(S(=O)(=O)N2CCCCC2)c1	BoNT F protease 42, BoNT-A LC inh2 35 | BoNTA LC inh 1 inactive | BoNTF LC inh 1 inactive | LF protease CP1 inactive
CC(CN1CCOCC1)C(=O)c1ccccc1 (configuration not stated)	none | BoNTA LC inh 1 inactive | BoNTF LC inh 1 inactive | LF protease CP1 inactive
O=C(COc1ccc(S(=O)(=O)NCc2ccccc2)cc1Cl)NCc1ccccn1	BoNT F protease 68 | BoNTA LC inh 1 inactive | BoNTF LC inh 1 inactive | LF protease CP1 inactive
CC1(CNC(=O)C(=O)NCC2(C)CO2)CO1 (configuration not stated)	none
Cc1cc(Nc2ccc(C(=O)O)cc2)nc(N)n1	none (no result: BoNT F protease, Bead autofluor, BoNT-A LC inh2, Anthrax LF inh2)
Cc1ccccc1NC(=O)c1cccc(S(=O)(=O)Nc2cccc(C(=O)O)c2)c1	BoNT F protease inconclusive | BoNTA LC inh 1 inactive | BoNTF LC inh 1 inactive | LF protease CP1 inactive
CCN(C(=O)COc1nc(C)cc(C)c1C#N)c1ccccc1	Anthrax LF inh2 38 | BoNTA LC inh 1 inactive | BoNTF LC inh 1 inactive | LF protease CP1 inactive
CCOc1ccccc1Nc1nc(-c2sc(C)nc2C)cs1	BoNT F protease 41 | BoNTA LC inh 1 inactive | BoNTF LC inh 1 inactive | LF protease CP1 inactive
CCOc1ccc(NC(=O)CSc2nc3ccsc3c(=O)n2Cc2ccc(C(=O)O)cc2)cc1	none
COc1ccccc1NC(=O)CSc1nnc(-c2ccccn2)n1Cc1ccco1	none
Cc1ccc(C)c(S(=O)(=O)NCC(=O)N2CCCC2)c1	BoNT F protease inconclusive
COc1ccc(S(=O)(=O)NC(C)C(=O)N2CCCC2)cc1Cl (configuration not stated)	BoNT F protease inconclusive, Anthrax LF inh2 31 | BoNTA LC inh 1 inactive | BoNTF LC inh 1 inactive | LF protease CP1 inactive
CCN(C(=O)c1cnc(OC)cc1C(F)(F)F)c1ccc(Cl)cc1Cl	none
Clc1ccc(/C=C/c2ncc[nH]2)c(Cl)c1	BoNT F protease 40 | BoNTA LC inh 1 inactive | BoNTF LC inh 1 inactive | LF protease CP1 inactive
COc1ccc2c(c1)CCCN2S(=O)(=O)c1ccc(Cl)cc1	Anthrax LF inh2 37 | BoNTA LC inh 1 inactive | BoNTF LC inh 1 inactive | LF protease CP1 inactive
CC(=O)NCCC(=O)N1CCCC(N2CCN(c3cccc(Cl)c3)CC2)C1 (configuration not stated)	BoNT F protease 42 | BoNTA LC inh 1 inactive | BoNTF LC inh 1 inactive | LF protease CP1 inactive
CCc1ccc(OCCCC(=O)Nc2ccc(N3CCCCC3)cc2)cc1	BoNT F protease 40 | BoNTA LC inh 1 inactive | BoNTF LC inh 1 inactive | LF protease CP1 inactive
N#CCc1ccc(OC(=O)c2cccnc2Cl)cc1	none
COc1cc2c(cc1OC)CN(CC(=O)NC(=O)NCc1ccccc1)CC2	none
CCc1ccc(Nc2nc3ccccc3c(=O)s2)cc1	BoNT F protease 76, Anthrax LF inh2 33 | BoNTA LC inh 1 inactive | BoNTF LC inh 1 inactive | LF protease CP1 inactive
Nc1nn(-c2ccccc2Cl)cc1-c1nn[nH]n1	BoNT F protease inconclusive, BoNT-A LC inh2 inconclusive
CCOCCSc1nc2c(c(-c3cccs3)c1C#N)CC/C2=C/c1cccs1	BoNT-A LC inh2 77, Anthrax LF inh2 35 | BoNTA LC inh 1 37 | BoNTF LC inh 1 inactive | LF protease CP1 inactive
Cc1ccc(OCC(=O)N/N=C/C=C/c2ccco2)cc1	none
Cn1nc(C(=O)OCC(=O)Nc2sccc2C(N)=O)c2ccccc2c1=O	none
COc1ccc(NC(=O)Cn2nnc(C(=O)NCc3ccc4c(c3)OCO4)c2N)c(OC)c1	none
O=C(Oc1ccc(Oc2ccccc2)cc1)N1CCC(O)CC1	BoNT F protease inconclusive
Cc1ccc(/C=C/C(=O)NCCc2cccc(Cl)c2)o1	none (no result: BoNT F protease, Bead autofluor, BoNT-A LC inh2, Anthrax LF inh2)
